Experimental data as given in ChEMBL document CHEMBL1961873, “Compounds: GSK PKIS; Assays: Nanosyn kinase panel” (2012).

Columns and labels:
[1] = target: Serine/threonine-protein kinase MARK2 (Homo sapiens) (UniProt Q7KZI7); details: at 1 µM
[2] = target: PAS domain-containing serine/threonine-protein kinase (Homo sapiens) (UniProt Q96RG2); details: at 0.1 µM
[3] = target: PAS domain-containing serine/threonine-protein kinase (Homo sapiens) (UniProt Q96RG2); details: at 1 µM
[4] = target: Phosphorylase b kinase gamma catalytic chain, skeletal muscle/heart isoform (Homo sapiens) (UniProt Q16816); details: at 0.1 µM
[5] = target: Phosphorylase b kinase gamma catalytic chain, skeletal muscle/heart isoform (Homo sapiens) (UniProt Q16816); details: at 1 µM
[6] = target: T1, Phosphorylase b kinase gamma catalytic chain, liver/testis isoform (Homo sapiens) (UniProt P15735); details: at 0.1 µM
T1 sequence (whole entry): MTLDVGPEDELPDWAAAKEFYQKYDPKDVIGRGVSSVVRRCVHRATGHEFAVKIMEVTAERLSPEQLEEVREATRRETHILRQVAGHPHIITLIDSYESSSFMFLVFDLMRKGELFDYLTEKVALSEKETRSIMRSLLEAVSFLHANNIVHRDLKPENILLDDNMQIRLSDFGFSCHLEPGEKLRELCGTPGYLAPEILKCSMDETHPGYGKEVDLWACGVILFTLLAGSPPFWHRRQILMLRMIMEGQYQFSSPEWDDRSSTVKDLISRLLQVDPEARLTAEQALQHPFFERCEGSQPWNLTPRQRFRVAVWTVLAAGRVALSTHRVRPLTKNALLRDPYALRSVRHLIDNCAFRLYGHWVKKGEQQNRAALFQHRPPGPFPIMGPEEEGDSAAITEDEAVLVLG

[7] = target: T1, Phosphorylase b kinase gamma catalytic chain, liver/testis isoform (Homo sapiens); details: at 1 µM
[8] = target: Serine/threonine-protein kinase pim-1 (Homo sapiens) (UniProt P11309); details: at 0.1 µM
[9] = target: Serine/threonine-protein kinase pim-1 (Homo sapiens) (UniProt P11309); details: at 1 µM
[10] = target: Serine/threonine-protein kinase pim-2 (Homo sapiens) (UniProt Q9P1W9); details: at 0.1 µM
[11] = target: Serine/threonine-protein kinase pim-2 (Homo sapiens) (UniProt Q9P1W9); details: at 1 µM
[12] = target: Serine/threonine-protein kinase pim-3 (Homo sapiens) (UniProt Q86V86); details: at 0.1 µM
[13] = target: Serine/threonine-protein kinase pim-3 (Homo sapiens) (UniProt Q86V86); details: at 1 µM
[14] = target: T2, MAP kinase-activated protein kinase 5 (Homo sapiens) (UniProt Q8IW41); details: at 0.1 µM
T2 sequence (whole entry): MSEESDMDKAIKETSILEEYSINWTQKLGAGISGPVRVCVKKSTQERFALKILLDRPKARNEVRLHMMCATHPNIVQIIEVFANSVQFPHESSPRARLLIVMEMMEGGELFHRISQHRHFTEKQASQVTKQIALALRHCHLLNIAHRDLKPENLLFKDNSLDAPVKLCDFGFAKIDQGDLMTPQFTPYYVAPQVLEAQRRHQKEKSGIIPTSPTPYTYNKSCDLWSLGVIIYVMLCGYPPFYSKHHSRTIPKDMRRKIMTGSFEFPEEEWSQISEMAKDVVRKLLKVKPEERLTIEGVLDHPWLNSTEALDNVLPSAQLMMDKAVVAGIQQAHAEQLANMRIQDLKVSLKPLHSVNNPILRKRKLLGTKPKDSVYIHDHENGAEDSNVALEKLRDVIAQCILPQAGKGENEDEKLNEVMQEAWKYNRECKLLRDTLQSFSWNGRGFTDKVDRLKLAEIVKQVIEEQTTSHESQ

[15] = target: T2, MAP kinase-activated protein kinase 5 (Homo sapiens); details: at 1 µM
[16] = target: Serine/threonine-protein kinase SIK1 (Homo sapiens) (UniProt P57059); details: at 0.1 µM
[17] = target: Serine/threonine-protein kinase SIK1 (Homo sapiens) (UniProt P57059); details: at 1 µM
[18] = target: Serine/threonine-protein kinase SIK2 (Homo sapiens) (UniProt Q9H0K1); details: at 0.1 µM
[19] = target: Serine/threonine-protein kinase SIK2 (Homo sapiens) (UniProt Q9H0K1); details: at 1 µM
[20] = target: T3, Serine/threonine-protein kinase TBK1 (Homo sapiens) (UniProt Q9UHD2); details: at 0.1 µM;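 further: values are the mean TBK1 inhibition, taken from the GSK PKIS screening data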
T3 sequence (whole entry): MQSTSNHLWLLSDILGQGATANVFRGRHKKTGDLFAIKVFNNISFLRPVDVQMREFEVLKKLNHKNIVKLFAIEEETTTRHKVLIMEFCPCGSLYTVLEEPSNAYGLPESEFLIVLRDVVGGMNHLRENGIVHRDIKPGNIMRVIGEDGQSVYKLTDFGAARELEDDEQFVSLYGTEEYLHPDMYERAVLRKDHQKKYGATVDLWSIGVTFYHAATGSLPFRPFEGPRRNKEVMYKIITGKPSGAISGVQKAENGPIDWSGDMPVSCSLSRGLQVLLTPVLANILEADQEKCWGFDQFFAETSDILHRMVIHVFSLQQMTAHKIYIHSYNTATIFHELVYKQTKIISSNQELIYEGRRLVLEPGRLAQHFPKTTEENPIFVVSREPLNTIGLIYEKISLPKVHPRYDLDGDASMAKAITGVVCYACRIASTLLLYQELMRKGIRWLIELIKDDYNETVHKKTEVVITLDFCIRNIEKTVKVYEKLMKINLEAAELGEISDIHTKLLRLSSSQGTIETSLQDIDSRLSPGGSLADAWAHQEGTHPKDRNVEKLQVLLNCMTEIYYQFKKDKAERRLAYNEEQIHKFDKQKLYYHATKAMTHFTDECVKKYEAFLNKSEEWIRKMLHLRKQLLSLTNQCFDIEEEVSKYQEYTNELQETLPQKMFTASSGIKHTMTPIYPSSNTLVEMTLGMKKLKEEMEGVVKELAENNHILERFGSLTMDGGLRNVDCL

Chain of Serine/threonine-protein kinase MARK2 (Homo sapiens) (Q7KZI7 whole entry, the tested form may be a part): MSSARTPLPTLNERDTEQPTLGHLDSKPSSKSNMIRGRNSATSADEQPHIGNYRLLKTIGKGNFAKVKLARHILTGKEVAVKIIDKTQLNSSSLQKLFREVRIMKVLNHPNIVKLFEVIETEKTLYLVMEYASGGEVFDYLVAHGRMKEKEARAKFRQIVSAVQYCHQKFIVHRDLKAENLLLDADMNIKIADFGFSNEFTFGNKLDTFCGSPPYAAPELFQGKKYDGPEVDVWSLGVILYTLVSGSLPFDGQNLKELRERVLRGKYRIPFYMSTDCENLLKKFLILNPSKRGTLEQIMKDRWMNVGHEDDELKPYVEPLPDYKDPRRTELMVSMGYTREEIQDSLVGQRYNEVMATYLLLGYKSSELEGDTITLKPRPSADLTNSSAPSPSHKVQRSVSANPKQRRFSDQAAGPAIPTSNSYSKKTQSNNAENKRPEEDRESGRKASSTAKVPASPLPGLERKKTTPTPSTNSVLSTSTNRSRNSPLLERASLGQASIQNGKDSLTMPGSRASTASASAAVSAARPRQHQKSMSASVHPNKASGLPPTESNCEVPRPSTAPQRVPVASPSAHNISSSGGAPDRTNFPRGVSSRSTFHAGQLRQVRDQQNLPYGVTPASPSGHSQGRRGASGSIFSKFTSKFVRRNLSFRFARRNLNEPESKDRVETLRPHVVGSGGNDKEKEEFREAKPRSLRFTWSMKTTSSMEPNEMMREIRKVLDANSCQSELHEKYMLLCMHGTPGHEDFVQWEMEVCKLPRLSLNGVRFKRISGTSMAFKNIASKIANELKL
Chain of Serine/threonine-protein kinase pim-1 (Homo sapiens) (P11309 whole entry, looked up): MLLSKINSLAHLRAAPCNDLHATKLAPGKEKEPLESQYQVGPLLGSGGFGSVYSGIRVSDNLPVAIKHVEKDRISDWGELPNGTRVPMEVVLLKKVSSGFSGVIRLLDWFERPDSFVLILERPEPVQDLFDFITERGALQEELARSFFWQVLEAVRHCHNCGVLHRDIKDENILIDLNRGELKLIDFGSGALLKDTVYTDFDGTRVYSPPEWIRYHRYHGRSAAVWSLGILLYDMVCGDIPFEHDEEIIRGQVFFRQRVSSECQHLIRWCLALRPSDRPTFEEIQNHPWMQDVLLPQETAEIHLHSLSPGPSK
Chain of Serine/threonine-protein kinase SIK1 (Homo sapiens) (P57059 whole entry): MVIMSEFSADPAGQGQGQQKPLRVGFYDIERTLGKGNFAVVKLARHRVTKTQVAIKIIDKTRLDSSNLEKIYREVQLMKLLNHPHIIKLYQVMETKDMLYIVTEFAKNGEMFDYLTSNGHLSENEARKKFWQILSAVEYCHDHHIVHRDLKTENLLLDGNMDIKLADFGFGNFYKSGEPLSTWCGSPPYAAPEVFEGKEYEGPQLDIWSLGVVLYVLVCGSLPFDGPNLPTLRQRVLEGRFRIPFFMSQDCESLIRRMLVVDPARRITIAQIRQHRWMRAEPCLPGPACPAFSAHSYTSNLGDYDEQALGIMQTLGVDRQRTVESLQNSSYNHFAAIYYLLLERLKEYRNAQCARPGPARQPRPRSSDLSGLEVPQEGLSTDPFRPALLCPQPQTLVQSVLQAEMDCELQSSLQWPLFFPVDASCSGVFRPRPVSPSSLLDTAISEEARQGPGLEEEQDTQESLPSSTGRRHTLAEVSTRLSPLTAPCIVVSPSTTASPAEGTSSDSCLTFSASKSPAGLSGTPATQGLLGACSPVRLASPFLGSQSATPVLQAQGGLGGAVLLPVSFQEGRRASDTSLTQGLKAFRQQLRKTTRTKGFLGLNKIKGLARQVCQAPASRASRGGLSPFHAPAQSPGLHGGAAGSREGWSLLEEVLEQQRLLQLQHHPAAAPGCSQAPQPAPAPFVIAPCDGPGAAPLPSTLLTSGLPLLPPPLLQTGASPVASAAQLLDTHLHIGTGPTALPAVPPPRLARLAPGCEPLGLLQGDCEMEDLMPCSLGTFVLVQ
Chain of PAS domain-containing serine/threonine-protein kinase (Homo sapiens) (Q96RG2 whole entry, the tested form may be a part, canonical isoform): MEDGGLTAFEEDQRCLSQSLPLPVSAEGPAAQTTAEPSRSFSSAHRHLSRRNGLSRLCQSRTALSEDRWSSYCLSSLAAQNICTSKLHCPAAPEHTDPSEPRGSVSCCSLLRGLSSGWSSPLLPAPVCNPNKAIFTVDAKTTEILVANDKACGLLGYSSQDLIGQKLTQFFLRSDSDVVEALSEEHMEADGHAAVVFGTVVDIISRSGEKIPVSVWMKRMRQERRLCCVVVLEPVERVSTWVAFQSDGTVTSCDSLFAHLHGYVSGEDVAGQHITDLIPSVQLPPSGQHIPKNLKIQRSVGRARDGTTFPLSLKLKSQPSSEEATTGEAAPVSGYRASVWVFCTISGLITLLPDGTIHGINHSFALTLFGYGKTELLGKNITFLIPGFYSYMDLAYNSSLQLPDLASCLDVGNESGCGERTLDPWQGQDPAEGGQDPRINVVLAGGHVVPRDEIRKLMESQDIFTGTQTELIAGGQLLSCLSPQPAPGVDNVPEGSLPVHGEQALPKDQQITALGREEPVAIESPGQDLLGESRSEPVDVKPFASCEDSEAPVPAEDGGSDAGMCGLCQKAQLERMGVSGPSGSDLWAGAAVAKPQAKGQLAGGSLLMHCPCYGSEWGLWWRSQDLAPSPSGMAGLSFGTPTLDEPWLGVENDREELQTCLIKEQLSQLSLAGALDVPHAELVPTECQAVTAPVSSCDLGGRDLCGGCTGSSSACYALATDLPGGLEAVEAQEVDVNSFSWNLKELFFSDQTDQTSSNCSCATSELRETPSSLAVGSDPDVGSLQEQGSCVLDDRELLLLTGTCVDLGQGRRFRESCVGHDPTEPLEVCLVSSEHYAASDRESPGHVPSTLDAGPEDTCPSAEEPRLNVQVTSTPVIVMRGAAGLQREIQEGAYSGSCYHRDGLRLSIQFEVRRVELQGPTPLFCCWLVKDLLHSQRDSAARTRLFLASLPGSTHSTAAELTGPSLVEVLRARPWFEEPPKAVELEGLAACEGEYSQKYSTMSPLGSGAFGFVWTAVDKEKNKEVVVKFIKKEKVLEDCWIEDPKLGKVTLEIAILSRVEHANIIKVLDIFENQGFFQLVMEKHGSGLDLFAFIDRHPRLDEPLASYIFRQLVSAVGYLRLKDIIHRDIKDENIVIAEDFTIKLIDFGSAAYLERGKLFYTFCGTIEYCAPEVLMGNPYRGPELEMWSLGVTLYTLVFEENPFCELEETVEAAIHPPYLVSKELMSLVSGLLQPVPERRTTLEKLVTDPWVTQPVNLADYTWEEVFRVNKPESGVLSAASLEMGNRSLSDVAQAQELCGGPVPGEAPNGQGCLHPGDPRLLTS
Chain of Serine/threonine-protein kinase pim-2 (Homo sapiens) (Q9P1W9 whole entry, looked up): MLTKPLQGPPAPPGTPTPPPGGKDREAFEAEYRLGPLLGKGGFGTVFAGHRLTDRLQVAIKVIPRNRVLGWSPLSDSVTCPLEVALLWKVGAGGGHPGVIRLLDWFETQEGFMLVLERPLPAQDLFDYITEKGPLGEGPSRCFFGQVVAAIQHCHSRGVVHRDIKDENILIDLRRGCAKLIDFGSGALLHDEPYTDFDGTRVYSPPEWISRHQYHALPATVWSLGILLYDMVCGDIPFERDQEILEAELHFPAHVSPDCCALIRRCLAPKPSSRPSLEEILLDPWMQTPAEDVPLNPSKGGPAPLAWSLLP
Chain of Phosphorylase b kinase gamma catalytic chain, skeletal muscle/heart isoform (Homo sapiens) (Q16816 whole entry, looked up, canonical isoform): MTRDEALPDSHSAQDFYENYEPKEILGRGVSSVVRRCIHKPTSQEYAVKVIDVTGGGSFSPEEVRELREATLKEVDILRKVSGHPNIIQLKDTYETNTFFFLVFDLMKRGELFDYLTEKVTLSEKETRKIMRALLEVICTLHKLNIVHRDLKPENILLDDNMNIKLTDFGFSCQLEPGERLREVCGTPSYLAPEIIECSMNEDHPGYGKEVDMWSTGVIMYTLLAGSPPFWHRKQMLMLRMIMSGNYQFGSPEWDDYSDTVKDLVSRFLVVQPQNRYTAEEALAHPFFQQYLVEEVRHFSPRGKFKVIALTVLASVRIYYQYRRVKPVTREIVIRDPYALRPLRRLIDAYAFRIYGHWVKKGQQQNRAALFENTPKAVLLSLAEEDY

Structure (SMILES) | inhibition [1] [%] | inhibition [2] [%] | inhibition [3] [%] | inhibition [4] [%] | inhibition [5] [%] | inhibition [6] [%] | inhibition [7] [%] | inhibition [8] [%] | inhibition [9] [%] | inhibition [10] [%] | inhibition [11] [%] | inhibition [12] [%] | inhibition [13] [%] | inhibition [14] [%] | inhibition [15] [%] | inhibition [16] [%] | inhibition [17] [%] | inhibition [18] [%] | inhibition [19] [%] | inhibition [20] [%]
CCn1c(-c2nonc2N)nc2c(C#CC(C)(C)O)ncc(OC3CCNCC3)c21 | 62.2 | -0.02 | 13.1 | 1.52 | 3.09 | 4.06 | 3.58 | 2.62 | 24.1 | 1.16 | 11.7 | 2.64 | 23.8 | 0.79 | 1.22 | 3.53 | 10.6 | 3.69 | 14.8 | 12.2
NS(=O)(=O)c1ccc(Nc2ncc(-c3ccccc3)o2)cc1 | 7.59 | -0.04 | -0.31 | 3.92 | 18.4 | 4.88 | 7.08 | 0.17 | 0.64 | -0.58 | 0.32 | -0.13 | 0.88 | 1.46 | 1.61 | 6.09 | 9.25 | 6.43 | 18.9 | 3.13
COc1ccc2[nH]c3c4[nH]c5ccc(OC)cc5c4c4c(c3c2c1)C(=O)NC4=O | 11.8 | -0.49 | -1.47 | 48.4 | 73.3 | 9.06 | 39.8 | 28.7 | 74.2 | 21.4 | 68.3 | 66.7 | 82.7 | 2.48 | 8.8 | 26.9 | 77.2 | 56.4 | 78.2 | 10.9
CCN1CCC(CC(=O)Nc2n[nH]c3nnc(-c4cccc(F)c4F)cc23)CC1 | 1.15 | 0.77 | 1.59 | 5.02 | 5.09 | 3.86 | 4.27 | 0.56 | 0.7 | 0.39 | 1.56 | 1.76 | 2.5 | 1.08 | 1.15 | 4.85 | 5.87 | -1.82 | 1.81 | 1.12
Nc1nc(-c2ccc(F)cc2)c(-c2ccc3ncccc3n2)s1 | 0.96 | 0.84 | -0.64 | 4.41 | 7.81 | 6.3 | 5.79 | 0.35 | 2.38 | 0.17 | 0.96 | 0.41 | 2.02 | 1.52 | 2.44 | 11.6 | 7.23 | 8.76 | 11.6 | 3.41
NC(=O)c1sc(-n2cnc3ccc(C(F)(F)F)cc32)cc1OCc1ccccc1Br | -0.94 | -1.22 | -1.68 | 4.21 | 7.92 | 5.06 | 4.43 | -0.41 | 2.03 | -0.42 | -0.68 | 1.1 | 0.16 | 1.65 | 2.02 | 6.13 | 9.77 | 5.75 | 9.85 | 0.45
CCCN(CCS(C)(=O)=O)Cc1ccc(-c2ccc3ncnc(Nc4ccc(OCc5cccc(F)c5)c(Cl)c4)c3c2)o1 | -0.2 | 0.15 | -0.42 | 1.09 | 2.68 | 1.93 | 1.35 | 0.83 | 0.67 | -0.45 | 0.55 | 0.79 | 1.71 | 0.4 | 0.36 | 5.69 | 6.39 | 4.14 | 7.64 | 2.46
c1cc(-c2cnn3nc(N4CCOCC4)ccc23)nc(NC2CC2)n1 | 7.93 | 0.49 | -0.94 | 3.94 | 29.5 | 6.12 | 12.2 | 0.22 | 3.37 | -0.29 | 0.92 | -0.59 | 4.8 | 1.08 | 0.41 | 7.04 | 5.66 | 6.34 | 7.7 | 3.02
COc1cc2ncn(-c3cc(OCc4ccccc4C(F)(F)F)c(C(=O)N(C)C)s3)c2cc1OC | -0.58 | -1.08 | 0.41 | -0.58 | 1.87 | -1.54 | -0.32 | 0.36 | -0.31 | -0.26 | 0.27 | -0.34 | 0.56 | 0.07 | 0.04 | 2.6 | 15.2 | 4.39 | 9.54 | 2.13
CC(=O)NCc1cccc(C#Cc2cncnc2Nc2ccc(OCc3cccc(F)c3)c(Cl)c2)c1 | 1.33 | -0.91 | -1.6 | 3.33 | 5.96 | -0.18 | -1.04 | 1.13 | 0.22 | 0.41 | 0.6 | -0.57 | -1.13 | 0 | 0.14 | 1.32 | 2.96 | -1.4 | 5.8 | -0.27
Fc1ccc(-c2nn3ccccc3c2-c2ccncc2)cc1 | 0.53 | -0.17 | -0.32 | 2.42 | 2.09 | 0.28 | -0.7 | -0.39 | 0.04 | -0.3 | -0.05 | -0.94 | -1.43 | 0.01 | -0.42 | 1.08 | 4.41 | 0 | 14.9 | 2.66
CCn1cc(-c2ccnc3[nH]ccc23)c(-c2cccc(NC(=O)Nc3ccc(OCc4ccccc4)cc3)c2)n1 | 1.54 | 0.94 | 1.65 | 1.58 | 4.8 | 1.37 | 1.3 | -0.93 | -1.25 | 0.19 | 0.13 | -0.81 | -1.13 | -0.44 | -0.98 | 1.1 | 3.35 | -4.91 | -0.71 | -0.45
COc1ccc(CNC(=O)c2ccc(-c3cc(-c4nnc(C)o4)ccc3C)cc2)cc1 | 0.82 | 2.29 | 8.41 | 3.84 | 6.56 | 3.12 | 9.31 | 1.62 | 1.96 | 2.9 | 3.03 | 4.73 | 8.32 | 2.76 | 5.41 | 1.54 | 2.92 | 6.86 | 6.77 | 2.25
